In PubChem BioAssay AID687014 (The Scripps Research Institute Molecular Screening Center, 2013):
The campaign covered roughly 370,000 compounds. About 6,800 (1.8%) were called active. This excerpt belongs to a sample that is enriched for actives. A number with no mark means an inactive call.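 The calls were made as follows: active = activation above a cutoff set at the mean of all screened compounds plus 3 SD (cut at about 10% in these data); inactive = the rest.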

What follows are molecules tested on Nuclear hormone receptor DAF-12 (Heterodera glycines), GAL4 fusion (assay: hgDAF-12 GAL4 fusion reporter activation – cell-based, luminescence, HEK293, UAS-luciferase, primary screen (AID 687014;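 also: 0% = DMSO wells and 100% = sodium butyrate wells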)). Settings: HEK293 GAL4-hgDAF12 UAS-luciferase reporter, agonist luminescence; at 6.8 µM; active compounds read high; normalized to butyrate control.

Structure (SMILES)	activation
C[C@@H]1CN([C@@H](C)CO)C(=O)c2c(c3ccccc3n2C)-c2ccccc2CO[C@H]1CN(C)C(=O)C1CC1	0.34%
C=C(C)C#CC(Cc1ccccc1)NCC1CC1 (centres undefined)	1.34%
Cn1c(CNc2nc(-c3ccccc3)cs2)nnc1SCC(=O)c1ccccc1	-0.81%
Cc1ccc(C(=O)Nc2ncccc2C)cc1S(=O)(=O)N1CCOCC1	1.72%
CC(C)n1c(O)c(N=Nc2ccccn2)c2ccccc21	1.77%
CC1C/C(=N/NC(=O)c2cccs2)CC(C)(C)C1 (centres undefined)	14% (active)
O=C(NCc1ccccc1)[C@H]1CCCN1C(=O)[C@H]1CCCN1C(=O)N1CCOCC1	-0.79%
CCC(=O)Nc1ccc2nn(-c3ccc(F)cc3)nc2c1	12.1% (active)
CCS(=O)(=O)n1nc(-c2ccc(OC)cc2)nc1SC	2.82%
O=[N+]([O-])c1cc(C(F)(F)F)ccc1NN=C1CCCC1	0.04%
CCOC(=O)C1=CN(Cc2ccc(Br)cc2)S(=O)(=O)N(C)C1C (centres undefined)	0.23%
O=S(=O)(NCCc1csc(-c2ccccc2)n1)c1cccnc1	-0.11%
CC(C)Cc1cc(C(=O)Nc2cc(Br)ccc2O)no1	6.04%
Cc1ccccc1N1CCN(CCCN2C(=O)C3CCCCN3C2=O)CC1 (centres undefined)	2.03%
C#CCNC(=O)C[C@H]1C[C@@]2(C(=O)OC)C(=C[C@H](C(C)C)O[C@@H]2C2CC2)N(Cc2ccco2)C1=O	0.97%
O=C(NC(=S)NC1CCCCC1)c1ccc(Cl)cc1	14.2% (active)
CCCC1CCC2(CCCN2CCOC(=O)NCc2ccccc2)CC1 (centres undefined)	-0.9%
CC(=O)Nc1cccc(C(=O)OCC(=O)NCc2cc(C)c(O)c(C)c2)c1	3.44%
Cc1cc(N)n2nc(-c3ccc(C(C)(C)C)cc3)cc2n1	20% (active)
Cc1ccc(S(=O)(=O)NCCC(=O)NCc2ccc(Cl)cc2)cc1C	1.13%
O=C(N/N=C/c1ccsc1)c1cc(O)cc(O)c1	2.1%
N#Cc1c(NC(=O)C2CCCO2)sc2c1CCCCC2 (centres undefined)	15.3% (active)
O=C(Nc1ccccc1C(=O)N1CCOCC1)c1ccc(Cl)cc1	-2.57%
COC(=O)[C@]12C[C@H](CC(=O)N3CCOCC3)C(=O)N(Cc3ccc(Cl)cc3Cl)C1=C[C@H](C(C)C)O[C@@H]2C1CC1	-3.62%

Structure (SMILES)	activation
O=c1c2ccccc2nc2n1C(CSc1ccc(Cl)cc1)CN2 (centres undefined)	-1.24%
C/C=C/c1ccc(OCCOc2ccc(C=O)cc2OC)c(OC)c1	1.06%
CCc1nonc1NC(=O)c1oc2ccc(Cl)cc2c1C	3.2%
COC(=O)C12C=C3CC(c4ccccc4)=C3C(=O)N1Cc1[nH]c3ccccc3c1C2 (centres undefined)	-0.17%
NS(=O)(=O)c1ccc(CCNC(=O)CNC(=O)Cc2ccccc2)cc1	0.79%
CC(NC(=O)C(=O)N/N=C/c1ccc(Cl)cc1)c1ccccc1 (centres undefined)	-4.35%
CC(=O)N1C[C@@H](CO)[C@@H](N(C)C(=O)C(C)(C)C)C[C@H]1c1ccccc1Br	4.28%
FC(F)(F)Oc1ccc(-c2cn3cccnc3n2)cc1	9.13%
Nc1ccc(-c2nnc(-c3ccccc3)o2)cc1	10.4% (active)
O=C(Nc1ccc(-c2nnc(-c3ccccc3)o2)cc1)C1CCCO1 (centres undefined)	13.7% (active)
O=C(Nc1ccn(Cc2ccccc2)n1)c1cccc(F)c1	20% (active)
C#CCN([C@@H](C)C(=O)OCC)S(=O)(=O)c1ccc(Br)cc1F	3.49%
COCc1[nH]nc2c1C(c1ccccc1)N(c1ccccc1)C2=O (centres undefined)	0.79%
CCOC(=O)C1=C(C(=O)OCC)C2N(Cc3ccc(C#N)cc3)c3ccccc3[C@@]23C[C@@H](C(=O)OC)N(S(=O)(=O)c2ccc(F)cc2)C3=N1 (some centres undefined)	2.34%
Cc1nc2ccc(C(=O)N3CCN(C(=O)C(C)(C)C)CC3)cc2n1C1CCCC1	-0.38%
O=S1(=O)c2ccc(N3CCN(Cc4ccccc4F)CC3)cc2Oc2ccccc2CN1Cc1cn(Cc2ccc(Cl)cc2)nn1	0.48%
COc1ccc(/C=C2/C(=O)OCc3cc(OC)c(OC)cc32)c(OC)c1	-3.92%
N#CC(=C1SC=CS1)c1nc(-c2ccccc2)cs1	8.13%
COc1cccc(/C=C/C(=O)Nc2ccc3c(c2)OCCO3)c1	16.9% (active)
CC(=O)C1=C(C)N(Cc2ccccc2)C(=S)NC1c1cccc(Br)c1 (centres undefined)	-0.58%
O=C(CN1CCSCC1)N/N=C/c1ccc(Cl)cc1	-0.9%
O=C(N[C@H](C(=O)N1CCC[C@H]1C(=O)NCCc1ccccc1Cl)c1ccccc1)c1ccccc1	-3.35%
O=C(Nc1ccccc1)Nc1nc2ccccc2s1	26.4% (active)
CCOC(=O)[C@]12CCCC3=C1N(CCC3)C(=O)[C@@H](CC(=O)N1CCSCC1)C2	-0.16%

Structure (SMILES)	activation
O=C(CP(=O)(c1ccccc1)c1ccccc1)N1CCOCC1	1.84%
O=C(CSc1cccc[n+]1[O-])NCCCc1ccccc1	1.17%
NC(=O)Cc1ccc2sc(-c3ccccc3)nc2c1	16.9% (active)
Nn1c(SCC(=O)Nc2cccc3ccccc23)nnc1-c1cc(-c2ccc(F)cc2)n[nH]1	-2.56%
Brc1ccc(-c2nnc(-c3ccccc3)o2)o1	11.2% (active)
Cn1cc[n+](C)c1COc1ccc(C=O)cc1	1%
Cc1cccc(CN2CCN(C3CN(Cc4cn(Cc5cc(C)cc(C)c5)nn4)S(=O)(=O)C3)CC2)c1 (centres undefined)	-3.8%
CC(C)C(=O)NCc1cc(-c2ccc(Cl)cc2)no1	-0.54%
Cc1cc(C)c2nc(NC(=O)C3CCCO3)sc2c1 (centres undefined)	11.9% (active)
N#Cc1ccc(C2=CC(=O)C[C@H](c3ccc(Cl)cc3)C2)cc1	-2.41%
COC(=O)C1=C(C(=O)OC)C2C=C(C(C)C)C1C(=O)C2(C)O (centres undefined)	2.89%
Cc1ccc(S(=O)(=O)N2C[C@@H](C)[C@]3(C2)[C@H](O)[C@H](OC(=O)NCc2ccccc2)C[C@H]2C(=O)N(c4ccccc4)C(=O)[C@H]23)cc1	-0.54%
CC(=O)OC12CCCN(C1)/C(=C/c1ccncc1)C2 (centres undefined)	-1.43%
CC(=O)c1ccc(N2CCN(CC(O)c3ccccc3)CC2)cc1 (centres undefined)	-0.45%
COc1ccc(-n2c(COc3ccc(C)cc3)nnc2SCC(=O)Nc2ccc(Oc3ccccc3)cc2)cc1	3.51%
N#CC1(Nc2ccc(-c3ccc(Cl)cc3)cc2)CCCC1	13.3% (active)
COc1ccc(N2CCN(CCNS(=O)(=O)c3ccc([N+](=O)[O-])cc3)CC2)cc1	-4.01%
Cc1ccc(S(=O)(=O)NCc2cn3ccsc3n2)c(C)c1	-0.36%
COCCCNC(=O)C[C@H]1C[C@@]2(C(=O)OC)C(=C[C@H](C(C)(C)C)O[C@@H]2C)N(Cc2ccc(Cl)cc2Cl)C1=O	-0.78%
CCCCC(=O)N[C@@H]1CC[C@@]23CCCN2C(=O)CCC[C@H]3[C@H]1C	0.52%
COc1ccc(C(=O)CSc2nnc(-c3cnccn3)n2-c2ccc(C)cc2)cc1	-1.45%
Cc1c(Cl)cccc1NC(=S)NCC(O)c1ccccc1 (centres undefined)	0.77%
O=C(CN(CC1CCCO1)C(=O)CNS(=O)(=O)c1ccc(F)cc1)NCc1ccco1 (centres undefined)	-0.11%
C[C@@H]1CN([C@@H](C)CO)C(=O)c2cccc(NC(=O)Nc3cccc4ccccc34)c2O[C@H]1CN(C)S(=O)(=O)c1ccccc1F	-4.71%

Structure (SMILES)	activation
O=c1cc(-c2ccccc2)[nH]c2cc(F)ccc12	-0.32%
CC1CCN(c2ccc(-c3ccc(NC(=O)c4ccco4)cc3)nn2)CC1	7.1%
COC(=O)c1sc(NC(=O)COC(=O)C2CCC2)c(C(=O)OC)c1C	0.97%
CC[C@H](NC(=O)[C@H](Cc1ccccc1)NC(=O)[C@H]1O[C@@H](n2cnc3c(=O)[nH]c(N)nc32)[C@H](O)[C@@H]1O)c1ccccc1	-0.43%
COc1ccc(C(=O)Nc2nncs2)c(OC)c1	10.4% (active)
CCCCSc1nnc(-c2ccc(C)cc2)o1	8.59%
Cc1ccc(-n2c(SCC(=O)Nc3ccc(S(=O)(=O)Nc4nccs4)cc3)nnc2-c2ccncc2)cc1	-0.9%
Cc1cc(NS(=O)(=O)c2ccc(NC(=O)CSc3nnc(SCc4ccc(F)cc4)s3)cc2)nc(C)n1	1.18%
CCS(=O)(=O)N1Cc2ccccc2CC1C(=O)Nc1nc2ccc(F)cc2s1 (centres undefined)	10.2%
O=c1[nH]c(CCl)nc2cc(-c3ccc(Cl)cc3)sc12	12.9% (active)
O/N=C(\c1ccc2c(c1)OCCO2)C1CCCCC1	-1.1%
O=C(CSc1nnc(COc2ccccc2)n1Cc1ccco1)c1ccc2ccccc2c1	-0.51%
O=C(C1CCN(S(=O)(=O)c2ccccc2)CC1)N1CCN(C2CCCCC2)CC1	-4.1%
CC(C)Cn1c(N2CCN(C(=O)/C=C/c3ccccc3)CC2)nc2ccccc21	-3.13%
CN(C)[C@H]1CCN(c2cccc3c2S(=O)(=O)N2CC[C@H](C2)O3)C1	-1.45%
COc1cccc(-c2cc(CNC(=O)[C@@H](Cc3ccccc3)NC(=O)[C@H]3O[C@@H](n4cnc(C(N)=O)n4)[C@H](O)[C@@H]3O)no2)c1	3.48%
COc1ccc(CNC(=O)COc2ccccc2C(=O)c2cnn(-c3ccccc3)c2)cc1OC	13.4% (active)
O=C(CSc1nc2ccccc2n1Cc1ccccc1)NNC(=S)Nc1ccccc1	-0.74%
Cc1c(C(C)c2ccccc2O)[nH]c2ccccc12 (centres undefined)	2.99%
COC(=O)C1=C(C)N(Cc2ccc(C(F)(F)F)cc2)C(=NCc2ccc(C(F)(F)F)cc2)NC1c1cccc(Cl)c1 (centres undefined)	6.59%
O=C(CN1CCCc2ccccc21)NCc1ccc(F)cc1	1.21%
O=C(CCS(=O)(=O)c1cccc2nsnc12)N1CCN(c2ccccc2F)CC1	0.1%
